# Measurements published in PubChem BioAssay (NCATS).
# Records with an inconclusive call do not appear. Unmarked numbers belong to inactive results. Calls of active or inactive are those of the source. Calls follow the shape of the dose curve; as a rule, active = well fitted cell-killing curve with a large enough effect; inconclusive = small, poorly fitted or top-dose-only effect, or effect the other way; inactive = flat fitted curve, though single readings scatter.
# Tested on: CAOV3
# Assay: Primary qHTS to identify gynecologic anti-cancer compounds using libraries of approved drugs and bioactive compounds (AID 1345084); also: nearly all actives have a fitted effect of over 55% in size
# Details: Gynecologic cancer cell panel viability, ATPlite luminescence, 48 h; series mostly up to 57.5 µM; activity change, negative = cytotoxicity: at the top concentration
# From the text: National Center for Advancing Translational Sciences [NCATS] Assay Overview: Chemotherapeutic drug responses vary from cancer to cancer and from patient to patient. These variations could be caused by a number of factors including patient genomic background, tumor mutations, tumor heterogeneity, and aspects of drug treatment. Chemotherapeutic drug resistance is also a common issue and can lead to ineffective treatment and patient death. Here we have profiled the cell killing effects of thousands of compounds to characterize the responses in three gynecological cancers, identify cancer-selective compounds, and understand the diversity of responses to these compounds from pan-cancer suppressors to single cell line selective compounds. In this assay, we screened a 7,914 compound drug library that included approved drug and bioactive compounds in six ovarian, three cervical, and […] placental cancer cell lines using the ATPlite assay for cell viability. […] The cervical cancer cell lines included HeLa, Ca Ski, and C-33 A. The placental cancer cell lines included JEG-3. HEK 293T cells were used as the control cell line to determine the selectivity index. ATPlite is a luminescence based assay reliant on the conversion of a luciferase substrate to light in the presence of ATP. As a cytotoxic compound will suppress growth and decrease the number of cells, the concentration of ATP will decrease, and less light signal will be detected in the well.
# Assay Protocol Summary: 1,000 cells in 4 uL of media were dispensed into white, solid bottom 1536-well plates using a Multidrop Combi (Thermo Scientific). The Assay plates were incubated for 16 hours at 37 C with 5% CO2 in assay plates, followed by the addition of 23 nL of DMSO or drug dissolved in DMSO. Each compound was assayed in five concentrations (0.092, 0.46, 2.3, 11.5, and 57.5 uM), using the automated Wako 1536 Pin Tool workstation and incubated at 37 C with 5% CO2 48 hours. 4 uL of ATPlite, the ATP monitoring reagent, was then added to the each well of the assay plates using the Multidrop Combi reagent dispenser followed by incubation for 15 minutes at room temperature. The resulting luminescence was measured using the ViewLux plate reader.
# % is scaled to controls: 0 for no effect and ±100 for the full control effect; potency is read from the fitted curve at half-maximal effect.
Structure (SMILES),"activity change, negative = cytotoxicity",Potency
Nc1nc2c(ncn2CCC(CO)CO)c(=O)[nH]1,-0.111%,–
CC/C=C(\C(=O)N[C@@H]1C(=O)N2C(C(=O)OCOC(=O)C(C)(C)C)=C(COC(N)=O)CS[C@H]12)c1csc(N)n1,–,inactive
C[C@@H]1C[C@H]2[C@@H]3C[C@H](F)C4=CC(=O)C=C[C@]4(C)[C@@]3(F)[C@@H](O)C[C@]2(C)[C@@]1(O)C(=O)CO,–,inactive
N[C@H](C(=O)O)c1ccc(O)cc1,2.02% [at 25.3 µM],–
Nc1ccc(S(=O)(=O)NC(=O)c2ccccc2)cc1,-2.68%,–
O=C1O[C@H]([C@@H](O)CO)C(O)=C1O,-2.66%,–
CCC(=O)c1ccc(O)cc1,-8.92%,–
O=S(=O)(O)c1cc(I)c(O)c2ncccc12,9.51%,–
CCn1cc(C(=O)O)c(=O)c2cnc(N3CCNCC3)nc21,14.3%,–
CCCCC/C(C=O)=C\c1ccccc1,3.15%,–
CC(C)(C(=O)O)c1ccc(C(O)CCCN2CCC(C(O)(c3ccccc3)c3ccccc3)CC2)cc1 (stereo not given),–,inactive
CC1(C)Oc2ccc(C#N)cc2[C@@H](N2CCCC2=O)[C@@H]1O,-1.11%,–
Cc1cc(N)c2ccccc2[n+]1CCCCCCCCCC[n+]1c(C)cc(N)c2ccccc21,–,14.1 µM (active)
CC(=O)O[C@@]12CO[C@@H]1C[C@H](O)[C@@]1(C)C(=O)[C@H](O)C3=C(C)[C@@H](OC(=O)[C@H](O)[C@@H](NC(=O)OC(C)(C)C)c4ccccc4)C[C@@](O)([C@@H](OC(=O)c4ccccc4)[C@H]21)C3(C)C,-3.72%,–
NC(=O)c1ncn([C@@H]2O[C@H](CO)[C@@H](O)[C@H]2O)c1N,26%,–
Oc1cccc(O)c1,-0.905%,–
O=S(=O)(O)NC1CCCCC1,2.33%,–
CN(C)CCN(Cc1ccccc1)c1ccccn1,20%,–
CCCCCCCCCCCCCCCCCCOCC(O)CO (stereo not given),-3.51%,–
CO/N=C(\C(=O)N[C@@H]1C(=O)N2C(C(=O)O)=C(CSc3nc(=O)c(O)nn3C)CS[C@H]12)c1csc(N)n1,-6.17%,–

Structure (SMILES),"activity change, negative = cytotoxicity",Potency
CC(=O)NC(Cc1ccccc1)C(=O)O (stereo not given),–,inactive
CCN(CC)C(=O)Nc1ccc(OCC(O)CNC(C)(C)C)c(C(C)=O)c1 (stereo not given),–,inactive
NC(=O)NC(=O)Cc1ccccc1,-0.489%,–
CC(C)C(=O)c1c(C(C)C)nn2ccccc12,18.4%,–
CC(COc1ccccc1)NC(C)C(O)c1ccc(O)cc1 (stereo not given),-14.6%,–
C[C@]12CC[C@@H]3c4ccc(O)cc4CC[C@H]3[C@@H]1CCC2=O,3.22%,–
OCC(CO)N[C@H]1C[C@](O)(CO)[C@@H](O)[C@H](O)[C@H]1O,-6.15%,–
Cc1c(O)cccc1C(=O)N[C@@H](CSc1ccccc1)[C@H](O)CN1C[C@H]2CCCC[C@H]2C[C@H]1C(=O)NC(C)(C)C,-12.7%,–
COc1ccc(S(=O)(=O)Nc2nnc(CC(C)C)s2)cc1,12.5%,–
C[C@H](N)[C@H](O)c1cccc(O)c1,8.51%,–
COc1cc2[nH]c(=O)[nH]c(=O)c2cc1OC,-6.93%,–
O=c1cc[nH]c(=S)[nH]1,9.08%,–
NCC(=O)CCC(=O)O,9.5%,–
CC1=C(CC(=O)O)c2cc(F)ccc2/C1=C\c1ccc(S(C)(=O)=O)cc1,-8.11%,–
CN1CCC[C@@H]1Cc1c[nH]c2ccc(CCS(=O)(=O)c3ccccc3)cc12,–,inactive
CC(=O)Oc1ccc(C2(c3ccc(OC(C)=O)cc3)C(=O)Nc3ccccc32)cc1,-1.31%,–
COc1ccc(Cl)cc1C(=O)NCCc1ccc(S(=O)(=O)NC(=O)NC2CCCCC2)cc1,–,inactive
CC(O)COc1ccccc1 (stereo not given),22.7%,–
Cc1cccc(Nc2cc(Cl)nc(SCC(=O)O)n2)c1C,-0.423%,–
CCCCOC(=O)c1ccc(O)cc1,0.469%,–
